Assay [1] concerns XIP peptide (Xip251-270) binding. Put plainly: small-molecule binders of XIP peptide, primary screen, biochemical, small-molecule microarray, fluorescence 635/667 nm, 0.1 µg/mL protein (AID 1182). As to conditions: fluorescent protein binding, 635 nm, higher = more signal, called active from +8 up or from −8 down.
The test system of the next assay is XIP peptide (Xip251-270). Put plainly: small-molecule binders of XIP peptide, primary screen, biochemical, small-molecule microarray, fluorescence 635/667 nm, 0.5 µg/mL protein (AID 1183). The settings on record: small-molecule microarray binding, fluorescence 635 nm; higher = more signal.
Assay [2] in a line: Plasmodium falciparum growth inhibition, primary screen, strain 3D7, DAPI fluorescence, 100 nL (AID 1184).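 Also: parasites grown inside human red blood cells in medium with human serum.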 The settings on record: P. falciparum 3D7 growth, 3 d, higher = more signal.
For assay [3], the target named is Homeobox protein Hox-A13 (Mus musculus) (UniProt Q62424). Put plainly: inhibitors of HoxA13-DNA binding, primary screen, biochemical, fluorescence polarization, labeled oligonucleotide (AID 1185). As to conditions: 15 min, higher = more signal, called active from +8 up or from −8 down. In general terms: In fluorescence polarisation assays a small probe gives low polarisation when free and higher when bound to something large.

Assay [4] can be described thus: inhibitors of hydroxyurea-induced Chk1 phosphorylation, primary screen, imaging, HeLa, phospho-Chk1 antibody, percent positive cells (AID 1186). As to conditions: hydroxyurea-induced phospho-Chk1 immunofluorescence imaging, higher = more signal.
The nature of assay [5]: inhibitors of hydroxyurea-induced Chk1 phosphorylation, primary screen, imaging, HeLa, phospho-Chk1 nuclear intensity (AID 1187). As to conditions: hydroxyurea-induced phospho-Chk1 immunofluorescence imaging, higher = more signal.

SMILES strings stand for the structures. The source made the active and inactive calls. Unless noted, no rule for the calls is given here.

Chain of Homeobox protein Hox-A13 (Mus musculus) (Q62424 whole entry, looked up): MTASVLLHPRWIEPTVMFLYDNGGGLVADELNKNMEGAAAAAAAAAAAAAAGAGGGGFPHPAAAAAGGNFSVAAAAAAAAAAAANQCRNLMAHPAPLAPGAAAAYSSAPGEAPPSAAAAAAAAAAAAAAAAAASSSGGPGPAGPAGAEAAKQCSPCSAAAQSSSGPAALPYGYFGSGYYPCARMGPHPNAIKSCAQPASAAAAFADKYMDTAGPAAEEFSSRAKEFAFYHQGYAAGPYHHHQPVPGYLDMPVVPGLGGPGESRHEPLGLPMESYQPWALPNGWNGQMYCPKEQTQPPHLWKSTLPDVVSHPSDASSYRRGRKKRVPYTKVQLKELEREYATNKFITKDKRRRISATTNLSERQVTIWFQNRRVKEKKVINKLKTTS

Turning to `COCCOC(=O)N1C(=O)[C@@]2(c3cc(C#CCC(C(=O)OC)C(=O)OC)ccc31)[C@H](C(=O)NC[C@H](O)c1ccccc1)[C@H]1C(=O)O[C@H](c3ccccc3)[C@H](c3ccccc3)N1[C@@H]2c1ccc(O)cc1`, the composite z-score is 0.363 (inactive) in assay [1] and 0.724 in the assay with XIP peptide (Xip251-270). Also, the z-score was -1.84 in assay [2], -1.61 (inactive) in assay [3], -0.129 (inactive) in assay [4] and -0.117 (inactive) in assay [5].
In the case of `O=C(NCCN1CCOCC1)[C@@H]1c2ccccc2C(=O)N(Cc2ccccc2)[C@H]1c1ccc(CO)cc1`, the composite z-score in assay [1] is -0.181 (inactive); with XIP peptide (Xip251-270), -0.314. Further, the z-score in assay [2] was 0.681; in assay [3], -3.79 (inactive); in assay [4], -0.697 (inactive); in assay [5], -0.974 (inactive).
In the case of `COCCCNC(=O)[C@@]1(c2ccc([N+](=O)[O-])cc2)CC(=O)N(CC23CC4CC(CC(C4)C2)C3)[C@@H]1c1ccc(CO)cc1I`, the composite z-score in assay [1] is 1.15 (inactive); in the assay on XIP peptide (Xip251-270), 0.383. Moreover, the z-score is -1.13 in assay [2], -4.38 (inactive) in assay [3], 0.568 (inactive) in assay [4] and 0.885 (inactive) in assay [5].
On to `CCOC(=O)C1=CCC(c2ccccc2)N(S(=O)(=O)c2ccc([N+](=O)[O-])cc2)C1` (configuration not stated), for which the results for the composite z-score (in assay [1]; in the assay on XIP peptide (Xip251-270)) were 0.0444 (inactive) and -0.165, respectively. The z-score in assay [2] is -0.198; in assay [3], -1.91 (inactive); in assay [4] it was 0.268 (inactive); in assay [5] it was -0.0449 (inactive).
Consider `Cc1ccc(S[C@]2(C(=O)NCc3ccccc3)CC(=O)N(Cc3cc(C(F)(F)F)cc(C(F)(F)F)c3)[C@@H]2c2ccc(CO)cc2I)cc1`, for which the composite z-score in assay [1] is 1.16 (inactive); in the assay with XIP peptide (Xip251-270), -0.474. Moreover, the z-score in assay [2] was -0.261; in assay [3] it was -1.82 (inactive); in assay [4], 0.0563 (inactive); in assay [5], 0.249 (inactive).
Turning to `Cc1ccc(S[C@]2(C(=O)NC(C)C)CC(=O)N(C(C)C)[C@@H]2c2ccc(CO)cc2I)cc1`, the composite z-score was 0.317 (inactive) in assay [1] and 0.101 in the assay with XIP peptide (Xip251-270). Further, the z-score in assay [2] is -2.02; in assay [3] it was -2.58 (inactive); in assay [4], 0.0841 (inactive); in assay [5], 0.925 (inactive).
For `C=CCC(OC(C)=O)[C@@H]1[C@@H](N(Cc2ccc(-c3ccccc3)cc2)C(=O)Cc2ccc(F)cc2)c2cc(OCCCO)ccc2N1C(=O)Cc1ccc2ccccc2c1` (some centres not stated), the composite z-score in assay [1] was -0.632 (inactive); in the assay with XIP peptide (Xip251-270) it was 0.233. The z-score in assay [2] was -1.3; in assay [3], -1.5 (inactive); in assay [4], 0.433 (inactive); in assay [5], -0.048 (inactive).
As to `CC(C)C[C@@H]1NC(=O)[C@H]2C[C@@H](C(=O)NCCCCCN)[C@@H](c3cccc(OCCO)c3)N2C1=O`, the composite z-score was 1.35 (inactive) in assay [1] and 0.853 in the assay with XIP peptide (Xip251-270). Also, the z-score in assay [2] is 0.304; in assay [3], -3.68 (inactive); in assay [4], -0.242 (inactive); in assay [5], 0.0992 (inactive).
Take `COC(=O)C(CC#Cc1ccc2c(c1)[C@]1(C(=O)N2)[C@H](c2ccc(O)cc2)N2[C@H](c3ccccc3)[C@H](c3ccccc3)OC(=O)[C@H]2[C@@H]1C(=O)N1CCCCCCC1)C(=O)OC`: the figures for the composite z-score (in assay [1]; in the assay with XIP peptide (Xip251-270)) were 0.225 (inactive) and 0.59, respectively. For the same compound, the z-score is -1.92 in assay [2], 2.08 (inactive) in assay [3], -0.0422 (inactive) in assay [4] and 0.413 (inactive) in assay [5].
With `CC(C)[Si]1(C(C)C)OCc2cc(-c3ccc(-c4ccc(Cl)c(Cl)c4)o3)nc(CCc3ccccc3)c21`, the results for the composite z-score (in assay [1]; in the assay with XIP peptide (Xip251-270)) were -0.218 (inactive) and -0.355, respectively. The z-score was -0.946 in assay [2], 0.0584 (inactive) in assay [3], -0.691 (inactive) in assay [4] and -0.229 (inactive) in assay [5].
Take `C=C(COC)/C(=C/C[C@H](OC(C)=O)c1cccc(OCCO)c1)c1cnc2ccccc2c1`: the composite z-score in assay [1] is 1.46 (inactive); in the assay with XIP peptide (Xip251-270), 0.75. Moreover, the z-score in assay [2] is -2.62; in assay [3], -5.87 (inactive); in assay [4], -0.104 (inactive); in assay [5] it was 0.276 (inactive).
Consider `CC(C)OC(=O)CC(=O)CC(O)c1ccc([N+](=O)[O-])cc1` (configuration not stated), for which the composite z-score is 0.319 (inactive) in assay [1] and 0.469 in the assay with XIP peptide (Xip251-270). Also, the z-score is 0.697 in assay [2], -1.67 (inactive) in assay [3], -0.0884 (inactive) in assay [4] and -0.438 (inactive) in assay [5].
As to `CC(C)C[C@@H]1NC(=O)[C@@H]2C[C@H](C(=O)NCCCCCC[N+](C)(C)C)[C@H](c3cccc(OCCO)c3)N2C1=O`, the composite z-score in assay [1] is 0.753 (inactive); with XIP peptide (Xip251-270), 0.869. The z-score in assay [2] is 0.169; in assay [3], -5.12 (inactive); in assay [4], -0.282 (inactive); in assay [5], -0.178 (inactive).
Turning to `COCC(=C=CC[C@@H](O)c1ccc(OCCO)cc1)CCO`, the composite z-score in assay [1] was 0.474 (inactive); in the assay with XIP peptide (Xip251-270), 0.429. The z-score in assay [2] was -1.46; in assay [3], -3.22 (inactive); in assay [4], -0.321 (inactive); in assay [5], 0.301 (inactive).
For `C=C[C@@H](C)[C@H](O)c1ccc(OCCO)cc1`, the composite z-score is 0.313 (inactive) in assay [1] and 0.0813 in the assay on XIP peptide (Xip251-270). Besides, the z-score in assay [2] is 0.99; in assay [3] it was -0.166 (inactive); in assay [4] it was 0.485 (inactive); in assay [5], 0.739 (inactive).
Consider `C=C(COC)C(=O)CC[C@H](OC(=O)c1cccnc1)c1ccc(CO)o1`, for which the figures for the composite z-score (in assay [1]; in the assay with XIP peptide (Xip251-270)) were 0.0246 (inactive) and 0.193, respectively. For the same compound, the z-score was 0.535 in assay [2], -4.81 (inactive) in assay [3], 0.169 (inactive) in assay [4] and -0.143 (inactive) in assay [5].
`COc1ccc(NC(=O)O[C@H]2[C@@H]3OC(=O)[C@H](Cc4cccc(Br)c4)C/C=C/C[C@@H](Cc4cccc(Br)c4)C(=O)O[C@H]3[C@@H](OC)O[C@@H]2CO)cc1`: the composite z-score was 1.25 (inactive) in assay [1] and 0.369 with XIP peptide (Xip251-270). Also, the z-score in assay [2] is -1.6; in assay [3] it was -1.86 (inactive); in assay [4], 0.0003 (inactive); in assay [5] it was 0.0972 (inactive).
